Bioassay records as filed in PubChem.
An excerpt weighted towards active compounds, which were near 19% of everything screened.
VP16 counter: counter-screen for ROR gamma inhibitors: Gal4-VP16 reporter. Drosophila S2 Gal4-VP16 UAS-luciferase, luminescence, 20 h. 310,000 compounds, 3.5% hits. Potency, µM (top dose mostly 53.6 µM), actives largely listed as inhibitors;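 also: Gal4-VP16 expression switched on by copper sulfate through the metallothionein promoter; nearly all actives have a fitted effect of over 50% in size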
DT40 TDP1 no CPT: qHTS for Inhibitors of human tyrosyl-DNA phosphodiesterase 1 (TDP1): qHTS in cells in absence of CPT; 420,000 compounds, 15% hits; Potency, µM (titrated, usually from 46.2 µM), actives largely listed as inhibitors; DT40 Tdp1-/- hTDP1 cells, no CPT, ATP luminescence, 48 h; also: nearly all actives have a fitted effect of over 55% in size
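Chicken DT40 Tdp1-/- cells complemented with human TDP1, screened without camptothecin (DMSO vehicle only), 400 cells/well. Compounds pin-transferred, cells incubated at 37 °C for at least 48 hr. Growth read as ATP-dependent luminescence (CellTiter-Glo, 30 min at RT).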
TDP1 inh: TDP1 (human) enzyme inhibition | Q9NUW8 | recombinant TDP1, AlphaScreen DNA substrate cleavage | Potency, µM (doses to about 130 µM), most hits filed as inhibitors | 350,000 compounds, 0.28% hits; also: nearly all actives have a fitted effect of over 40% in size
Target sequence (Q9NUW8 whole entry, looked up): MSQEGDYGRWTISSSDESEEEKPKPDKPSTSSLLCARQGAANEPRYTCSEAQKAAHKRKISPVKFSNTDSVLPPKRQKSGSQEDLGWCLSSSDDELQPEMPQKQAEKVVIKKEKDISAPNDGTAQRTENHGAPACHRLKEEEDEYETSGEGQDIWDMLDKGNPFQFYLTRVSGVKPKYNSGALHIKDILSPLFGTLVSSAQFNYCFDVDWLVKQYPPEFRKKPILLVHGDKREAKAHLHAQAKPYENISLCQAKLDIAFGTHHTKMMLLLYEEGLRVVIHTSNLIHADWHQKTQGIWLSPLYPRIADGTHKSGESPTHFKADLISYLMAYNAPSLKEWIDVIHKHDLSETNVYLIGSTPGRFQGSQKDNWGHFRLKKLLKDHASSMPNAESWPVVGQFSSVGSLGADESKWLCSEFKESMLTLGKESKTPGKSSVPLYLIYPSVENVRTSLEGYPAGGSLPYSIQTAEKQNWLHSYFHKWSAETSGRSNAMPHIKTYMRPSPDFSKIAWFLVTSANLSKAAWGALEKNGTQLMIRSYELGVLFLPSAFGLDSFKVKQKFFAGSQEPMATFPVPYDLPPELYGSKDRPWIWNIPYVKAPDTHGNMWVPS
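Steps: enzyme plus compound, 15 min RT; add biotin/phosphotyrosine-FITC oligonucleotide (15 nM final), react 5 min; add donor/acceptor beads (10 ug/ml final), 10 min; read AlphaScreen. Tdp1 at 1 nM final.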
DT40 TDP1 CPT: DT40-hTDP1 cell growth loss with CPT; Potency, µM (top dose mostly 46.2 µM), actives largely listed as inhibitors; 420,000 compounds, 12% hits; chicken DT40 Tdp1-/-;hTDP1 cells + 20 nM CPT, ATP luminescence, 48 h; also: nearly all actives have a fitted effect of over 55% in size
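Chicken DT40 Tdp1-/- cells stably complemented with human TDP1 were seeded at 400 cells/well in medium containing 20 nM camptothecin, exposed to pin-transferred compounds, and grown at 37 °C for at least 48 hr. Viability was read as ATP luminescence.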
RORg inh: ROR gamma (mouse) transcription inhibition; P51450; Drosophila S2 Gal4-RORgamma UAS-luciferase reporter, 20 h; Potency, µM (doses to about 53.6 µM), most hits filed as inhibitors; 310,000 compounds, 5.4% hits; AID 2551; also: nearly all actives have a fitted effect of over 60% in size
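A Gal4/UAS one-hybrid system in insect cells: metallothionein-promoter Gal4–ROR gamma fusion plus Photinus luciferase reporter. Copper sulfate 700 uM final, 20 hr ambient incubation, luminescent detection after 10 min with reagent.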
Numbers stand for hits; – = inactive; ? = inconclusive; · = no result shown; [ ] = remark or other dose. Calls follow the shape of the dose curve; as a rule, active = well fitted curve in the direction sought with a large enough effect; inconclusive = small, poorly fitted or top-dose-only effect, or another doubt; inactive = no such curve, though single readings can be large; an effect the other way counts as inactive or inconclusive.

SMILES	VP16 counter	DT40 TDP1 no CPT	TDP1 inh	DT40 TDP1 CPT	RORg inh
CCOc1ccccc1C(=O)N[C@H](C(=O)Nc1nc2c(s1)CCCC2)C(C)C	–	18µM	–	16µM	–
CCOC(=O)Cc1csc(NC(=O)COC(=O)/C=C/c2ccc(OC)cc2)n1	·	–	–	–	·
CCc1c(C)sc(NC(=O)c2noc(C)c2[N+](=O)[O-])c1C#N	?	?	–	–	17.8µM
C=CCN1C(=O)CN=C1NCc1ccccc1	–	–	–	–	–
Cc1cccc(C#CC2=CC(=O)CC(C)(C)C2)c1	·	10.3µM	·	16.4µM	·
COc1c2ccoc2c(OC(C)=O)c2oc(C)cc(=O)c12	–	?	·	–	–
Cc1[nH]n2c(=O)c3c(nc2c1-c1ccccc1)CCC3	?	–	–	–	12.6µM
CNC(=O)c1[nH]cnc1C(=O)NCC(=O)OC(C)(C)C	–	–	·	–	–
OCCNCCCOc1cc(Cl)ccc1Cl	–	18µM	–	?	–
COC(=O)N1CCC2(CCCN(C(c3ccccc3)c3ccccc3)C2)CC1	–	–	·	–	–
COc1ccc(N(C)C(=O)c2cc(S(=O)(=O)N3CCc4ccccc43)cn2C)c(OC)c1	·	?	–	?	·
COc1ccc(CCNc2nc(C)nc3c2oc2ccccc23)cc1OC	–	4.1µM	–	3.7µM	–
CCCNc1nc(=S)n(-c2ccccc2)c(C)c1C(C)=O	–	–	–	–	–
COCCn1c(SCC(=O)Nc2ccc(Cl)c(S(=O)(=O)N(C)C)c2)nc2ccccc21	–	16µM	–	?	–
Cc1ccc(C)c(CN2C(=O)c3ccccc3Sc3ccc(C(=O)NCc4cccs4)cc32)c1	·	?	–	–	·
COc1cc2c(C#N)c(N3CCc4ccccc4C3)nc(N)c2c(N)n1	–	21µM	–	21µM	–
Cc1c(C(=O)O)sc2nc3n(c(=O)c12)CCC3	–	?	14.1µM	–	–
COc1ccc(NC(=O)/C(C#N)=C/c2ccc(OCc3ccccc3F)cc2)cc1	–	–	–	–	–[10 µM]
O=C(NCc1ccccc1Cl)c1ccc(Nc2nc3ccccc3n3nnnc23)cc1	·	?	–	?	·
CC[C@@H]1CC2=C(C(=O)OC(C)(C)O2)[C@H](c2ccc(F)cc2)O1	·	–	·	–	·
COc1ccc(CCNC(=O)C2CCN(S(=O)(=O)c3cnc[nH]3)CC2)cc1OC	–	–	–	–	–
Cc1ccc(NC(=O)c2c(C(=O)Nc3ccccc3)sc3nc(C)cc(=O)n23)c(C)c1	·	?	–	?	·
OC[C@@H]1CN(Cc2ccc(Cl)cc2)C[C@H](n2cnc3c(N4CCN(c5ccccc5)CC4)ncnc32)O1	·	18µM	·	?	·
COc1ccc(C)cc1S(=O)(=O)N(C)CC(=O)Nc1ccc2c(c1)OCO2	–	–	–	–	–
CC(=NNC(=O)C(C)SC(C)C(=O)NN=C(C)c1cccnc1)c1cccnc1 (stereo not given)	·	–	·	–	·
SMILES	VP16 counter	DT40 TDP1 no CPT	TDP1 inh	DT40 TDP1 CPT	RORg inh
CC1CCC(NC(=O)c2ccc3c(c2)S(=O)(=O)c2ccccc2C3=O)CC1 (stereo not given)	·	15µM	·	?	·
O=C(CCOc1ccccc1)N(Cc1cccnc1)c1nc2ccc(F)cc2s1	·	?	–	?	·
CCCCc1c(C)nc2c(-c3ccc(Cl)cc3)c(C)[nH]n2c1=O	·	1.6µM	–	4.6µM	·
COc1cc(C)c(Br)cc1S(=O)(=O)NCc1ccccc1	–	–	–	–	–
Cc1[nH]n2c(=O)cc(-c3ccc(Cl)cc3)nc2c1-c1ccccc1	·	0.92µM	–	0.65µM	·
CCN(CC)CCN(C(=O)c1ccc2c(c1)CCCC2)c1nc2cc(OC)c(OC)cc2s1	?	–	–	23.1µM	–
O=C(CN(C(=O)c1ccc(Cl)cc1)C1CCCCC1)Nc1ccc(Cl)c([N+](=O)[O-])c1	–	14.6µM	–	16.4µM	?
CN(C)c1ccc(Cn2ccc3ccccc32)cc1	·	22.4µM	·	–	·
CN(C1=C(NC(=O)c2ccc(Cl)cc2)C(=O)c2ccccc2C1=O)c1ccccc1	11µM	10µM	–	5.8µM	11µM
CCN(C1CCCCC1)S(=O)(=O)c1ccc(S(=O)(=O)NCCc2ccncc2)cc1	–	–	–	?	?
COc1ccc(-c2coc3cc4oc(=O)cc(-c5ccccc5)c4cc23)cc1F	–	4.61µM	–	3.66µM	–
CCSCCOC(=O)C1=C(C)NC2=C(C(=O)CCC2)C1c1coc2ccccc2c1=O (stereo not given)	–	–	–	–	–
CC(OC(=O)c1ccccc1OCCOc1ccccc1)C(=O)Nc1ccc(Br)cc1 (stereo not given)	·	–	·	–	·
CCOC(=O)c1ccc(NC(=O)Cn2nnc3ccccc32)cc1	?	10µM	–	23µM	–[10 µM]
Cc1cccc(CSc2nc3c(cc2C#N)CCC3)c1	–	–	–	–	?
COc1ccc(/C=N/NC(=O)c2ccn[nH]2)cc1COc1ccc([N+](=O)[O-])c(C)c1	–	?	–	?	–
Cc1ccc(S(=O)(=O)NNC(=S)Nc2ccc(Cl)cc2)cc1	–	–	–	–	–
O=C(Nc1ccccc1F)C1CCCN(S(=O)(=O)c2cccc3cccnc23)C1 (stereo not given)	–	?	–	?	?
S=C(NCc1ccc2c(c1)OCO2)NCc1ccc2c(c1)OCO2	?	–	–	–	16µM
O=C(O)CCc1ccc(S(=O)(=O)Nc2ccccc2N2CCCCC2)cc1	·	?	–	?	·
COc1cc2nc(N(CCN(C)C)C(=O)c3ccc4ccccc4c3)sc2cc1OC	–	–	–	–	–
CC[C@@]1(C(=O)OC)N[C@H](CN(C)C(=O)Nc2ccc(Cl)cc2)[C@@H]2C(=O)N(C)C(=O)[C@@H]21	·	–	–	–	·
C/C(=N\Nc1cc(N2CCCCC2)nc(C)n1)c1ccc(Br)cc1	6.31µM	5.8µM	–	13µM	?
CCn1cc(C(=O)NC2CCCCC2C)c(=O)c2ccc(C)nc21 (stereo not given)	–	11µM	–	?	–
Cc1ccc(-c2n[nH]c(=O)c3ccccc23)cc1N	–	–	–	?	–
CCNC(=O)c1cc(S(=O)(=O)N2CCSCC2)ccc1OC	–	–	·	–	–
COc1cc(C(=O)Nc2ccc(NC(=O)C3CCCCC3)nc2)cc(OC)c1OC	–	18µM	–	?	–
